Changes are numbered by the printed parent chain; changes in the protein carry UniProt numbers. In all, about 16,000 sequences were measured (“ka relative to ugcaugu”: median about 0.0091, highest 2% from about 0.032 on). What follows is part of a selection rich in the highest values, with near analogues and random picks from the rest.
T1: RBFOX1 RRM (Homo sapiens, UniProt Q9NWB1 109-208)
T1 sequence: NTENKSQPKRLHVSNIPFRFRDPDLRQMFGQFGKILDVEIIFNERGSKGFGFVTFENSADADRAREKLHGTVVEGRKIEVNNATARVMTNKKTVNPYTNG

B1: UCAGACC (DNA:RNA)
RNA: GGGAGACCGGAAUUCAGAUUGUCCUCAGACCUUAAAUCCCGUCGUAGCCACCA
DNA 1: CAATCTGAATTCCGGTCTCCC
DNA 2: TGGTGGCTACGACGGGATT
B2: UGAGCUA (DNA:RNA)
RNA: B1 RNA with C26G, A29C, C30U, C31A
DNA 1: CAATCTGAATTCCGGTCTCCC
DNA 2: TGGTGGCTACGACGGGATT
B3: UAGAGGG (DNA:RNA)
RNA: B1 RNA with C26A, A27G, G28A, A29G, C30G, C31G
DNA 1: CAATCTGAATTCCGGTCTCCC
DNA 2: TGGTGGCTACGACGGGATT
B4: AACACAA (DNA:RNA)
RNA: GGGAGACCGGAAUUCAGAUUGUCCAACACAAUUAAAUCCCGUCGUAGCCACCA
DNA 1: CAATCTGAATTCCGGTCTCCC
DNA 2: TGGTGGCTACGACGGGATT
B5: GAGAUCC (DNA:RNA)
RNA: B4 RNA with A25G, C27G, C29U, A30C, A31C
DNA 1: CAATCTGAATTCCGGTCTCCC
DNA 2: TGGTGGCTACGACGGGATT
B6: UCUGUUC (DNA:RNA)
RNA: B1 RNA with A27U, A29U, C30U
DNA 1: CAATCTGAATTCCGGTCTCCC
DNA 2: TGGTGGCTACGACGGGATT
B7: GAGGGGG (DNA:RNA)
RNA: B4 RNA with A25G, C27G, A28G, C29G, A30G, A31G
DNA 1: CAATCTGAATTCCGGTCTCCC
DNA 2: TGGTGGCTACGACGGGATT
B8: UGGCGUG (DNA:RNA)
RNA: B1 RNA with C26G, A27G, G28C, A29G, C30U, C31G
DNA 1: CAATCTGAATTCCGGTCTCCC
DNA 2: TGGTGGCTACGACGGGATT
B9: GCUGGUU (DNA:RNA)
RNA: B1 RNA with U25G, A27U, A29G, C30U, C31U
DNA 1: CAATCTGAATTCCGGTCTCCC
DNA 2: TGGTGGCTACGACGGGATT
B10: GGCUGGU (DNA:RNA)
RNA: B4 RNA with A25G, A26G, A28U, C29G, A30G, A31U
DNA 1: CAATCTGAATTCCGGTCTCCC
DNA 2: TGGTGGCTACGACGGGATT
B11: UGGCUUC (DNA:RNA)
RNA: B1 RNA with C26G, A27G, G28C, A29U, C30U
DNA 1: CAATCTGAATTCCGGTCTCCC
DNA 2: TGGTGGCTACGACGGGATT
B12: UGGCGUA (DNA:RNA)
RNA: B4 RNA with A25U, A26G, C27G, A28C, C29G, A30U
DNA 1: CAATCTGAATTCCGGTCTCCC
DNA 2: TGGTGGCTACGACGGGATT
B13: UGGCUUG (DNA:RNA)
RNA: B1 RNA with C26G, A27G, G28C, A29U, C30U, C31G
DNA 1: CAATCTGAATTCCGGTCTCCC
DNA 2: TGGTGGCTACGACGGGATT
B14: GUGCUGG (DNA:RNA)
RNA: GGGAGACCGGAAUUCAGAUUGUCCGUGCUGGUUAAAUCCCGUCGUAGCCACCA
DNA 1: CAATCTGAATTCCGGTCTCCC
DNA 2: TGGTGGCTACGACGGGATT
B15: UGGCGUC (DNA:RNA)
RNA: B14 RNA with G25U, U26G, U29G, G30U, G31C
DNA 1: CAATCTGAATTCCGGTCTCCC
DNA 2: TGGTGGCTACGACGGGATT
B16: CGGCUGG (DNA:RNA)
RNA: B14 RNA with G25C, U26G
DNA 1: CAATCTGAATTCCGGTCTCCC
DNA 2: TGGTGGCTACGACGGGATT
B17: UCCUGGC (DNA:RNA)
RNA: B1 RNA with A27C, G28U, A29G, C30G
DNA 1: CAATCTGAATTCCGGTCTCCC
DNA 2: TGGTGGCTACGACGGGATT
B18: UGGCUGG (DNA:RNA)
RNA: B14 RNA with G25U, U26G
DNA 1: CAATCTGAATTCCGGTCTCCC
DNA 2: TGGTGGCTACGACGGGATT
B19: UUGCUGG (DNA:RNA)
RNA: B14 RNA with G25U
DNA 1: CAATCTGAATTCCGGTCTCCC
DNA 2: TGGTGGCTACGACGGGATT
B20: GCUAGGA (DNA:RNA)
RNA: B4 RNA with A25G, A26C, C27U, C29G, A30G
DNA 1: CAATCTGAATTCCGGTCTCCC
DNA 2: TGGTGGCTACGACGGGATT

target: T1, RBFOX1 RRM; experiment: EMSA; HiTS-Eq, 1 nM pool, 10 min; buffer printed only for the single-RNA assays: 10 mM Tris pH 7.5, 150 mM NaCl, 3.4 mM EDTA, 0.001% NP-40, 30 C; conditions: tags: His6 N-terminal (pET28a); label: 5' 32P
In short: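 A pool of RNA with 7 randomized nucleotides, 5′-radiolabelled and with DNA-annealed flanks, was equilibrated at 1 nM for 10 min in 50 µL with purified RbFox RRM, wild type or mutant, across increasing protein concentrations. Free RNA was separated by 8% native PAGE, excised, reverse-transcribed, barcoded by PCR and sequenced. Relative association constants were obtained from read-count changes of each RNA species versus the control reaction and normalised to the cognate motif.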

Binder | binding signal
B1 | 0.00454 KA relative to UGCAUGU
B2 | 0.015 KA relative to UGCAUGU
B3 | 0.00669 KA relative to UGCAUGU
B4 | 0.00155 KA relative to UGCAUGU
B5 | 0.0136 KA relative to UGCAUGU
B6 | 0.0184 KA relative to UGCAUGU
B7 | 0.0168 KA relative to UGCAUGU
B8 | 0.0332 KA relative to UGCAUGU
B9 | 0.0289 KA relative to UGCAUGU
B10 | 0.0324 KA relative to UGCAUGU
B11 | 0.0201 KA relative to UGCAUGU
B12 | 0.0143 KA relative to UGCAUGU
B13 | 0.0526 KA relative to UGCAUGU
B14 | 0.0295 KA relative to UGCAUGU
B15 | 0.0251 KA relative to UGCAUGU
B16 | 0.0236 KA relative to UGCAUGU
B17 | 0.0109 KA relative to UGCAUGU
B18 | 0.0415 KA relative to UGCAUGU
B19 | 0.0302 KA relative to UGCAUGU
B20 | 0.00693 KA relative to UGCAUGU
